This is a sample that favours compounds with a hit; in the whole collection about 11% have one here.
INS promoter inh: inhibitors of insulin promoter-driven GFP, primary screen, imaging, TRM-6 cells (human fetal islet line), eGFP reporter, cell count. reporter expression induced with tamoxifen. inhibition, % at 2 µM. 130,000 compounds, 0.9% hits. AID 1273, 2008;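 active = inhibition above the mean plus 3 SD, with well images judged a real hit on visual review, cut at about 60% in these data, passing the limit was not always enough; inconclusive = inhibition over the cutoff but images rejected on review; inactive = inhibition not above the cutoff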
Insulin prom up: insulin promoter activators in MIN6 cells, imaging, high-content screening, mouse beta cells | z-score at 5 µM | 190,000 compounds, 0.3% hits | MIN6 insulin promoter-GFP reporter; active compounds read high | AID 1625, 2009;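 active = z-score above 3 at 5 µM with at least 500 cells counted in the well; inconclusive = wells under 500 cells, flagged as cytotoxic or low count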
L major viab: Leishmania major promastigote growth inhibition, primary screen | Leishmania major promastigotes, resazurin fluorescence viability | inhibition, % at 10 µM | 200,000 compounds, 9% hits | AID 1063, 2008; in the data active = inhibition above about 50%;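 also: promastigotes grown with compound for 44 hours at 28 °C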
Autophagy HCS: autophagy modulators in MEF cells, primary screen, imaging, high-content, MEF GFP-LC3 | MEF GFP-LC3 puncta imaging; test concentration mostly 10 µM | calls only at 10 µM (by protocol) | 190,000 compounds, 0.98% hits | AID 463193, 2010;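 active = percentage of spot-positive cells more than 3 SD above its plate mean, without a fluorescence outlier flag or 80% toxicity; inconclusive = no clear call, values can overlap the other calls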;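 also: spot-positive cell cutoff set from DMSO-treated cells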
WT yeast gro inh: growth inhibition of WT strain, primary screen, mitochondrial fusion inhibitor project, WT and mutant strains, chemical genetic; inhibition, % at 10 µM; AID 1362, 2008; mitochondrial fusion phenotypic screen; 190,000 compounds, 2.1% hits; in the data active = inhibition above about 58%; tested in S. cerevisiae
Starred values were filed as active, the others as inactive; i = inactive; u = inconclusive; x = no result given; + = active, no number.

SMILES | INS promoter inh | Insulin prom up | L major viab | Autophagy HCS | WT yeast gro inh
O=C(CSCc1nc2ccccc2[nH]1)Nc1ccc(Oc2ccccc2)cc1 | -8 | -0.61 | 64* | i | 21
O=C(O)CN1C(=O)c2cccc(Oc3ccc(Cl)cc3)c2C1=O | -2 | 0.89 | -5 | i | -4
Cc1cc([N+](=O)[O-])nn1CCCC(=O)Nc1c(C)n(C)n(-c2ccccc2)c1=O | 38 | -0.01 | -4 | i | 13
COc1ccc(C(=O)Nc2ccccc2C(=O)N/N=C/c2cccc3ccccc23)cc1 | x | -0.41 | 26 | i | 68*
CCOC(=O)N1CCN(C(=O)CSc2ccc3nnc(CCNC(=O)c4ccc(OC)cc4)n3n2)CC1 | 33 | x | -6 | i | -15
Cc1ccc(C(C(=O)NC2CCCCC2)N(Cc2ccco2)C(=O)Cc2c[nH]c3ccccc23)o1 (stereo unspecified) | -56 | 0.18 | 42 | i | 71*
Cc1sc(NC(=O)C2C3CCC(C3)C2C(=O)O)c(C(N)=O)c1-c1ccc(C(C)(C)C)cc1 (stereo unspecified) | -21 | -0.92 | 57* | i | 14
Cc1ccc(NC(=S)NCCc2ccc(F)cc2)c(C)c1 | x | -0.26 | 10 | i | 40
CCCCCNCc1ccc(OCc2ccc(Cl)nc2)c(OC)c1 | x | 0.04 | 100* | i | 24
c1ccc(-c2ccccc2OCCCCN2CCCCC2)cc1 | -43 | -1.2 | 95* | i | 4
CC(C)NC(=O)C1CCN(C2CCN(C(=O)c3cc4c(s3)CCCCC4)CC2)CC1 | x | -0.32 | 89* | i | 7
O=C(c1cnn2c(C(F)F)cc(-c3ccccc3)nc12)N1CCc2ccccc21 | -21 | -0.02 | -7 | i | -1
COc1ccc(-c2nn(-c3ccccc3)cc2CNC(=O)c2cccc([N+](=O)[O-])c2)cc1 | x | 0.48 | 52* | i | 10
OC(CNCCc1ccc(Cl)cc1)COc1ccc2ccccc2c1 (stereo unspecified) | x | -0.15 | 83* | i | 97
O=C(CSc1nnc(-c2n[nH]c3ccccc23)n1-c1ccccc1)Nc1ccccc1Cl | -7 | -0.21 | 60* | i | -11
OC(CN1c2ccccc2Sc2ccccc21)Cn1nnc2ccccc21 (stereo unspecified) | x | -2.2 | 48 | i | 16
O=C(c1cc([N+](=O)[O-])ccc1Cl)N1CCN(c2ccccn2)CC1 | 35 | 2.1 | 2 | i | 9
O=C1C=C(O)c2cccc(O)c2C1=O | x | 0.86 | x | x | x
CC(=O)OCCCNc1cc(Sc2ccc(C)cc2)c2nonc2c1[N+](=O)[O-] | 49 | -0.19 | 6 | i | 0
Cc1ccc(C(=O)C(OC(=O)CN2C(=O)c3ccccc3C2=O)c2ccccc2)cc1C (stereo unspecified) | 25 | -0.35 | -2 | i | 2
CSc1ccc(C2C(C#N)=C(N)N(c3ccccc3)C3=C2C(=O)CCC3)cc1 (stereo unspecified) | x | -0.27 | 74* | i | 15
COc1ccc(-c2cn(-c3ccc(OC)cc3)c3[n+]2-c2ccccc2CC3)cc1 | x | u | 100* | i | 2
COc1ccc(Nc2nc(-c3ccccc3)c3ccccc3n2)cc1 | x | -0.06 | 34 | i | 64*
COc1cnc(-c2ccccc2)[nH]c1=O | -31 | -0.07 | -2 | i | 9
CC/C(=N\NC(=S)Nc1cccc(C)c1)c1ccccc1 | 20 | -1.1 | 3 | i | 71*
SMILES | INS promoter inh | Insulin prom up | L major viab | Autophagy HCS | WT yeast gro inh
CCc1ccccc1NC(=O)CN(C)C(=O)CSc1nnc(Nc2ccc(C)cc2)s1 | x | -0.34 | 72* | i | -6
CCOc1cc(-n2cnnn2)c(OCC)cc1NC(=O)c1cc2ccc(N(CC)CC)cc2oc1=O | -9 | x | 2 | + | x
O=S(=O)(Oc1ccccc1/C=N/n1cnnc1)c1ccccc1 | x | 0.73 | 1 | i | -14
C=CCN(CC=C)c1nc2ccccc2nc1C(C#N)C(=O)OCCOC (stereo unspecified) | -13 | -0.41 | 9 | i | 59*
Oc1c(C=NCc2ccc(F)cc2)[nH]c2ccc(Br)c(Cl)c12 | 62 | x | 27 | + | x
O=c1c2ccccc2c(C=NCc2ccccn2)c(O)n1-c1ccccc1Cl | -50 | -0.05 | 27 | i | -9
CCOC(=O)CC1C(=O)NCCN1C1CCCC1 (stereo unspecified) | x | -0.41 | -3 | i | 14
CCc1nn(-c2ccccc2)c(N)c1C#N | 60* | -0.29 | -5 | i | 2
COc1ccc2nc(N/C(N)=N/C(=S)Nc3ccccc3)nc(C)c2c1 | 14 | x | 37 | i | 29
Nc1ccc2nc3c(=O)n(CCc4ccccc4)c(=O)[nH]c3nc2c1 | x | 1.2 | x | x | x
O=C(Oc1cccnc1)c1ccc(Cl)c(Cl)c1 | 22 | 0.01 | -3 | i | 96*
O=C(c1cccc(F)c1)N1CCN(c2cc(N3CCCCC3)c(F)cc2[N+](=O)[O-])CC1 | -37 | -0.86 | 18 | i | 61*
Cc1ccnc(NC(=O)c2cccc(NS(=O)(=O)c3ccccc3C)c2)c1 | -7 | -0.12 | 91* | i | 20
C=CCn1c(=O)c2ccccc2n2c(Sc3nnnn3-c3ccccc3)nnc12 | x | -0.13 | 56* | i | -31
O=C(CCN1CCN(C(=O)c2ccco2)CC1)Nc1ccc(F)cc1 | 29 | -0.45 | 4 | i | -9
O=C(CSc1nnc(-c2ccncc2)n1-c1ccc(F)cc1)NNC(=O)c1cccc(O)c1 | 14 | 2.8 | -4 | i | 0
O=C(NNc1nc2ccc(Cl)cc2s1)c1cc(-c2cccs2)nc2ccccc12 | 10 | -0.84 | -9 | i | 66
CCN1C(=O)CC(c2ccco2)Sc2ccccc21 (stereo unspecified) | x | 0.9 | 15 | i | 2
O=C1CCC(/C=C/c2ccccc2)=NN1Cc1ccc(F)cc1 | 37 | -0.84 | -7 | i | 11
Cc1ccc(S(=O)(=O)N(C)/N=C/C=C/c2ccccc2)cc1 | x | 0.49 | 0 | i | -1
CCN(CC)c1ccc(CN2CCC(C(=O)NCc3ccc(C)cc3)CC2)cc1 | -12 | -0.19 | 48 | i | 1
O=C1CN(/N=C/c2ccc([N+](=O)[O-])o2)C(=O)N1 | -19 | x | 95* | i | 3
CCc1cc2cc3c(cc2nc1SCC(=O)N1CCN(C(=O)c2ccco2)CC1)OCO3 | x | 0.09 | 84* | i | -31
Cc1ccc(-n2c(O)cnc2Nc2nc(C)cc(C)n2)cc1 | x | -0.01 | -2 | i | 18
COc1cccc(C2CC(c3c(F)cccc3Cl)n3nc(N)nc3N2)c1 (stereo unspecified) | 2 | -0.34 | -1 | + | 13
CC(C)C[C@H](NC(=O)OC(C)(C)C)C(=O)N1CCC(C(=O)N[C@@H](Cc2ccccc2)C(=O)O)CC1 | x | x | 5 | i | -1
O=C(CN(c1cccc(C(F)(F)F)c1)S(=O)(=O)c1ccc(Cl)c([N+](=O)[O-])c1)NCc1ccccc1 | 3 | -0.18 | 63* | i | -7
CC1=NN(c2ccccc2)C(=O)C1=C(C)C | 11 | 0.12 | -11 | i | 5
COc1ccccc1OCC(=O)OCC(=O)Nc1sccc1C(N)=O | 19 | -0.14 | 53* | i | -15
COc1ccc(CNC(=O)Cn2cc(C(F)(F)F)ccc2=O)cc1 | 29 | -0.07 | -7 | i | -6

Screens from PubChem BioAssay.
